# Test results: PubChem BioAssay
# Calls of active or inactive are those of the source. Unless noted, no rule for the calls is given here.
# Tests used:
# [1] = system: Wnt5a (protein binding on small-molecule microarray); assay: Wnt5a binders on small-molecule microarray, primary screen, biophysical, 635/667 nm fluorescence (AID 1142); conditions: 635 nm fluorescence, higher = more signal;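 also: fluorescence read at 667 nm with signal to noise per printed feature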
# [2] = cell viability in Huh7 cells, primary screen, cytotoxicity control for HCV replication inhibitor project, CellTiter-Glo luminescence, basal, 48 h (AID 1143); conditions: Huh7 HCV replicon, higher = more signal, called active from +8 up or from −8 down;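 also: Huh7 hepatoma cells carrying a hepatitis C replication reporter with no stimulus; test concentration not given here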
# [3] = P. aeruginosa biofilm formation inhibitors, primary screen, PAO1 strain, BacTiter-Glo luminescence, LB-PBS (AID 1144); conditions: 12 h, higher = more signal
# [4] = CREB reporter modulators without forskolin, primary screen, cell-based, PC12, CRE-LacZ reporter, unstimulated (AID 1145); conditions: no forskolin, luminescence, 4.5 h, higher = more signal, called active from +8 up or from −8 down
# [5] = CREB reporter modulators under forskolin, primary screen, cell-based, PC12, CRE-LacZ reporter, forskolin-stimulated (AID 1146); conditions: luminescence, 4.5 h, higher = more signal, called active from +8 up or from −8 down;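 also: PC12 cells with 6xCRE LacZ reporter stimulated by forskolin 10 µM; beta-galactosidase reporter signal reflecting CREB driven transcription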
# [6] = biological target: Streptavidin (Streptomyces avidinii) (UniProt P22629); assay: streptavidin binders on small-molecule microarray, primary screen, artefact control for SMM compound annotation, biophysical, 635/667 nm fluorescence (AID 1147); conditions: streptavidin binding, higher = more signal;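 also: signal reflects streptavidin binding to arrayed compounds as a control protein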
# Chain of Streptavidin (Streptomyces avidinii) (P22629 whole entry, looked up): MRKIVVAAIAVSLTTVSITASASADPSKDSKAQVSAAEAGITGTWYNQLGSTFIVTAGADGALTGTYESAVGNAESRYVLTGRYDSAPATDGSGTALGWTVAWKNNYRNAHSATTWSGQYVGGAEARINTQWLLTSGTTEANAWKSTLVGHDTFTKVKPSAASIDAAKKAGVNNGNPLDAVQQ
# [7] = small-molecule binders of probe aInhba, primary screen, biochemical, small-molecule microarray, 635/667 nm fluorescence (AID 1148); conditions: higher = more signal;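 also: score merges 667nm spot fluorescence with signal-to-noise for antibody binding to printed compounds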
# Torsin-1A (Homo sapiens) [8] = biological target: Torsin-1A (Homo sapiens) (UniProt O14656); assay: torsin A binders from cell lysate, primary screen, small-molecule microarray, wild-type, 635/667 nm (AID 1149); conditions: COS7 hTOR1A-WT lysate, 635 nm fluorescence, higher = more signal
# Chain of Torsin-1A (Homo sapiens) (O14656 whole entry, looked up): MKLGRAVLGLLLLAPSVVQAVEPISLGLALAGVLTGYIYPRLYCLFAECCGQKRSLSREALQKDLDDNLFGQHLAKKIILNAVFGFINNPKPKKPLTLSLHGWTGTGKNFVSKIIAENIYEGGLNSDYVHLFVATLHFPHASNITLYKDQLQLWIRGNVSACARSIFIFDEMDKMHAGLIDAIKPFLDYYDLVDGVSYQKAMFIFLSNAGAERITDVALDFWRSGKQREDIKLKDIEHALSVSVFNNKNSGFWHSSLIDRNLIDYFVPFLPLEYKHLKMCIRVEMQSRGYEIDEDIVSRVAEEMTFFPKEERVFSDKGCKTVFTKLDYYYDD
# Torsin-1A (Homo sapiens) [9] = biological target: Torsin-1A (Homo sapiens) (UniProt O14656); assay: small-molecule binders of mutant TOR1A in lysate, primary screen, cell lysate, small-molecule microarray, COS7 lysate, 635/667 nm fluorescence (AID 1150); conditions: COS7 hTOR1A mutant lysate, 635 nm fluorescence, higher = more signal;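 also: score pools 667 nm emission and signal to noise measuring lysate protein binding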
# [10] = system: Sonic hedgehog protein (Shh); assay: small-molecule binders of Shh protein, primary screen, biochemical, small-molecule microarray, 635/667 nm fluorescence (AID 1151); conditions: small-molecule microarray binding, 635 nm fluorescence; higher = more signal;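 also: Shh protein binding to compounds spotted on small-molecule microarray slides; score combines spot fluorescence intensity with signal-to-noise across triplicate slides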
SMILES,composite z-score [1],z-score [2],z-score [3],z-score [4],z-score [5],composite z-score [6],composite z-score [7],composite z-score (Torsin-1A (Homo sapiens) [8]),composite z-score (Torsin-1A (Homo sapiens) [9]),composite z-score [10]
CO[C@@H]1COC(=O)CCC[C@@H](C)[C@H](OC)COC(=O)CCC[C@H]1C,-0.0665,-0.459 (inactive),-0.276 (inactive),-0.152 (inactive),0.273 (inactive),0.0601,-0.0405,0.978,0.662,0.533
COC(=O)[C@@]1(Cc2ccccc2)[C@H]2c3cc(C(=O)N4CCCC4)n(Cc4ccccn4)c3C[C@H]2CN1C(=O)c1ccccc1,1.25,-1.5 (inactive),-1.42 (inactive),0.201 (inactive),1.06 (inactive),1.02,0.74,0.671,1.91,-0.369
CCCNC(=O)[C@@H]1c2ccccc2C(=O)N(c2ccc(C)cn2)[C@H]1c1ccc(CO)cc1,-0.108,0.62 (inactive),0.242 (inactive),-0.412 (inactive),0.538 (inactive),-0.372,-0.108,-0.291,-0.397,-0.013
CC(C)NC(=O)[C@@H]1c2ccccc2C(=O)N(CC23CC4CC(CC(C4)C2)C3)[C@H]1c1ccc(CO)cc1,0.0678,-4.06 (inactive),-2.1 (inactive),-0.0259 (inactive),-0.607 (inactive),0.969,0.0569,0.508,0.561,1.54
C=C(CCCC)C(=O)CC[C@@H](OC(C)=O)c1cccc(OCCO)c1,0.0837,-7.53 (inactive),-0.0381 (inactive),9.03 (active),2.58 (inactive),-0.543,-0.21,1.29,0.594,1.56
O=C1[C@H]2[C@H]3[C@H](O)[C@H](O)CC(=NO[C@@H]4O[C@H](CO)[C@@H](O)[C@H](O)[C@H]4O)[C@@H]3CC[C@H]2C(=O)N1c1ccc(F)cc1F,0.166,0.115 (inactive),0.593 (inactive),0.0711 (inactive),0.767 (inactive),0.38,-0.0719,0.851,1.1,0.51
COC(=O)CC=C[C@@H](C)[C@@H](C=NO[C@H](C)c1cn([C@@H]2COC[C@H]2O)nn1)OC,0.0282,0.324 (inactive),-1.66 (inactive),0.518 (inactive),-0.0094 (inactive),0.521,-0.159,0.73,0.863,0.76
CCOC(=O)C[C@H]1[C@H](OC(=O)c2cc3ccccc3oc2=O)[C@@H](NC(=O)c2ccc3ccccc3n2)c2cc(OCCCO)ccc2N1C(=O)c1ccccc1,0.537,-2.98 (inactive),0.287 (inactive),11.9 (active),0.576 (inactive),0.28,0.0345,0.354,1.37,0.574
O=C(NN=C1C[C@@H](O)[C@@H](O)[C@@H]2[C@@H]3C(=O)N(c4cccc(Oc5ccccc5)c4)C(=O)[C@@H]3CC[C@@H]12)OCc1ccccc1,-0.0255,-0.033 (inactive),-0.0198 (inactive),1.6 (inactive),-0.227 (inactive),0.504,-0.183,0.212,0.31,-0.376
CS(=O)(=O)CCOC(=O)C1=CC(CCCO)=CC(c2cccs2)N(Cc2cccc(OC(F)(F)F)c2)C=C1C(=O)OCCS(C)(=O)=O (stereo not given),0.141,-3.11 (inactive),0.957 (inactive),4.08 (inactive),0.706 (inactive),1.25,0.245,0.972,0.88,0.37
COC(=O)c1c(CC[C@@H](CO)NC(=O)N[C@H](Cc2ccccc2)Cn2cc(-c3ccccc3N)nn2)oc(C(C)=O)c1C(=O)OC,-0.0029,-0.145 (inactive),0.41 (inactive),3.84 (inactive),-0.687 (inactive),2.14,0.449,0.481,0.794,0.352
COc1ccc(O[C@H]2C=C[C@@H](c3ccccc3)O[C@@H]2COC(=O)CCC(C)=NO[C@@H](C)c2cc(-c3c(C)cc(C)cc3C)no2)cc1,-0.61,-0.961 (inactive),-0.587 (inactive),-0.315 (inactive),0.65 (inactive),-0.987,-0.295,-1.29,-1.04,0.224
CC(=O)OC[C@H]1O[C@@H](ON=C[C@@H](C)[C@H](OCc2ccccc2)C(C)C)[C@H](OC(C)=O)[C@@H](OC(C)=O)[C@@H]1OC(C)=O,0.235,0.558 (inactive),-0.379 (inactive),2.19 (inactive),0.1 (inactive),-0.173,0.157,1.68,0.958,-0.925
CC(C)(C)N1C(=O)[C@H]2[C@H]3[C@H](O)[C@H](O)CC(=NOCc4ccccc4)[C@@H]3CC[C@H]2C1=O,0.351,-0.939 (inactive),0.614 (inactive),0.16 (inactive),0.479 (inactive),0.33,-0.0986,0.678,0.119,1.26
O=C1[C@H]2[C@H]3[C@H](O)[C@H](O)CC(=NOC[C@@H](O)COCc4ccco4)[C@H]3CC[C@H]2C(=O)N1Cc1ccc2c(c1)OCO2,0.138,-0.012 (inactive),2.01 (inactive),-0.657 (inactive),0.0952 (inactive),-0.405,-0.162,3.53,3.17,2.03
CC(=O)O[C@H]1C2=C(C(=O)[C@@H]3O[C@@H]31)[C@H]1C(C)O[C@@H]2[C@@]23C(=O)[C@@H]4O[C@@H]4[C@@H](O)C2=CO[C@H](C)[C@@H]13 (stereo not given in full),0.129,-1.6 (inactive),0.968 (inactive),0.108 (inactive),4.27 (inactive),-0.503,-0.214,0.0116,0.0652,0.283
O=C1[C@H]2[C@H]3[C@H](O)[C@H](O)CC(=NO[C@@H]4O[C@H](CO)[C@@H](O)[C@H](O)[C@H]4O)[C@@H]3CC[C@H]2C(=O)N1Cc1ccccc1,-0.0389,-0.435 (inactive),0.0971 (inactive),-0.929 (inactive),0.488 (inactive),-0.561,0.0925,-0.333,0.409,-0.37
C[C@@H](c1ccccc1)N1C(=O)[C@H]2[C@H]3[C@H](O)C=CC(=O)[C@@H]3CC[C@H]2C1=O,-0.143,-1.8 (inactive),0.715 (inactive),0.247 (inactive),-0.323 (inactive),0.831,0.0422,0.445,0.0746,0.593
CC(=O)OC[C@H]1O[C@H](CCON=C(C)CCN2CCc3nc(-c4ccccc4)c(-c4ccccc4)cc3C2)C=C[C@@H]1OC(C)=O,-0.192,-1.04 (inactive),0.23 (inactive),4.88 (inactive),0.0929 (inactive),0.316,0.156,0.0622,0.407,0.287
CCCNC(=O)OC[C@H]1O[C@H](CCON=CC[C@@H]2C=C[C@H](OC(C)=O)[C@@H](COC(C)=O)O2)C=C[C@@H]1Oc1ccc(OC)cc1,0.371,0.0377 (inactive),0.348 (inactive),0.345 (inactive),0.391 (inactive),0.0822,-0.128,-0.475,0.0275,0.535
COc1cccc([C@H]2Oc3ccc(OC)cc3C(=NO[C@H](C)c3cn([C@@H]4COC[C@H]4O)nn3)[C@@H]2O)c1,-0.104,-2.16 (inactive),-0.302 (inactive),6.84 (inactive),0.258 (inactive),1.44,-0.182,-0.102,-0.119,-0.223
COC(=O)CC=C[C@H](C)[C@H](CO)NS(=O)(=O)c1ccc(C)cc1,0.378,-1.27 (inactive),-0.0262 (inactive),-0.434 (inactive),-0.692 (inactive),0.293,-0.122,0.375,0.0191,0.82
C[C@H]1CC[C@@H](C(=O)O)N[C@@H]1c1ccc(C#CCN(C)C)cc1,0.163,0.141 (inactive),-0.0379 (inactive),1.83 (inactive),-1.12 (inactive),0.85,-0.273,0.363,0.323,0.427
O=C1O[C@@H](c2ccccc2)[C@@H](c2ccccc2)N2[C@@H](c3ccc(O)cc3)[C@]3(C(=O)Nc4ccccc43)[C@@H](C(=O)O)[C@H]12,-0.0286,-4.36 (inactive),0.0547 (inactive),0.568 (inactive),0.532 (inactive),0.0078,0.0442,0.509,0.548,-0.192
O=C1NC(=O)C2C1C=CC(C(O)Cc1ccccc1)N2Nc1ccccn1 (stereo not given),0.0926,-0.151 (inactive),-0.314 (inactive),0.0603 (inactive),0.589 (inactive),0.125,-0.0039,0.638,0.933,0.141
CN1C(=O)C2C(C1=O)C1C=C(CCCO)C2C(c2ccc(CN3CCCC3)cc2)N1C (stereo not given),-0.205,-0.202 (inactive),0.675 (inactive),-0.0743 (inactive),-0.436 (inactive),-0.383,-0.157,0.33,-0.287,0.207
COCCOC(=O)N1C(=O)[C@@]2(c3cc(C#CCNC(N)=O)ccc31)[C@H](c1ccccc1OCCO)N1[C@H](c3ccccc3)[C@H](c3ccccc3)OC(=O)[C@H]1[C@@H]2C(=O)N1CCN(c2ncccn2)CC1,0.734,-1.96 (inactive),-0.897 (inactive),-0.465 (inactive),2.16 (inactive),0.29,0.0497,0.303,0.923,0.966
CC(C)(C)OC(=O)CC[C@]1(C(=O)NCc2ccccc2)N=C(c2ccc(OCCCO)cc2)O[C@H]1c1ccccc1,1.01,-3.16 (inactive),-1.77 (inactive),0.699 (inactive),-1.23 (inactive),1.58,0.347,0.712,1.11,-0.349
C=CC[C@@H]1C=C[C@H](ON=C[C@@H](OC)[C@H](C)C=CCC(=O)OC)[C@@H](CO)O1,0.313,0.669 (inactive),0.0583 (inactive),-0.957 (inactive),-0.385 (inactive),-0.259,0.157,0.434,0.352,0.224
